Hits are enriched below; roughly 1.6% of the tested compounds scored in any of these assays.
KCNQ2 block = blocks the rat KCNQ2 potassium channel; O88943; CHO-K1 KCNQ2, FluxOR thallium flux, 20 min; active compounds read low; B-score at 10 µM; actives 1.1% (n = 310,000);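 active = fluorescence ratio B-score at most minus 3 library SDs, with starting brightness B-score within 2 library SDs, cut at about -5.5 in these data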
Target sequence (O88943 whole entry, looked up): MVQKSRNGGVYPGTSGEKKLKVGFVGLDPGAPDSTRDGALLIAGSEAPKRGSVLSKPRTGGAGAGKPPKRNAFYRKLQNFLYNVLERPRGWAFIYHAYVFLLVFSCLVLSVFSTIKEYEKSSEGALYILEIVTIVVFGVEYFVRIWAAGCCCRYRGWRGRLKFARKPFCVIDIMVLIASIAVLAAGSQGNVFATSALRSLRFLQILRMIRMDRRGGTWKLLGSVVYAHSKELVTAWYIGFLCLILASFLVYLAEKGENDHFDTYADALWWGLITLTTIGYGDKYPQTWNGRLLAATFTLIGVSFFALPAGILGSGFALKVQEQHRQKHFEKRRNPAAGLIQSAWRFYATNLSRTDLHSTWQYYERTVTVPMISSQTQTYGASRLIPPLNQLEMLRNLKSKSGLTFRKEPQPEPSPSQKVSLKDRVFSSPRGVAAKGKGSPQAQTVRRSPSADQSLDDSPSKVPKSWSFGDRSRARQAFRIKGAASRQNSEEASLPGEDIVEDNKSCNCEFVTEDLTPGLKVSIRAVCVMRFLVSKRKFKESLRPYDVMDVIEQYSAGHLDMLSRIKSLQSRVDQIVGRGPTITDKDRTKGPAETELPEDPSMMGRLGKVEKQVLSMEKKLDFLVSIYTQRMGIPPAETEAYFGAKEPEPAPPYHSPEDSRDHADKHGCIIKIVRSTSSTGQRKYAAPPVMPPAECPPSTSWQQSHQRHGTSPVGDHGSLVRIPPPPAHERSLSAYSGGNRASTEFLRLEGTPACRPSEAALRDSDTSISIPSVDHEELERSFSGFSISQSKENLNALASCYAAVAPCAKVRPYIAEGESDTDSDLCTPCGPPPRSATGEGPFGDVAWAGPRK
KCNQ2 pot = potentiators of rat KCNQ2 potassium channel. O88943. CHO-K1 KCNQ2, FluxOR thallium flux fluorescence; active compounds read high. B-score at 10 µM. actives 0.54% (n = 310,000). AID 2239;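 active = fluorescence ratio B-score at least 3 SD of library B-scores, with initial fluorescence B-score within 3 of them, cut at about 5.3 in these data; same plate scores as AID 2156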;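 also: B-score of peak minus minimum over baseline fluorescence ratio after K+ and Tl+ stimulus; positive B-score means potentiation of KCNQ2 with more thallium influx and brighter signal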
Kir21 conf inh = confirmation of mouse Kir2.1 potassium channel inhibitors; actives 41% (n = 2,300); Kir2.1-expressing cells, FluxOR thallium flux fluorescence; active compounds read low; shares compounds with KCNQ2 pot; Tl flux remaining, % of negative control (active compounds read low), % at 10 µM;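 active = Primary-screen hit whose thallium flux fell at least 3 control SD below untreated wells in both duplicates, with normal baseline fluorescence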;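 also: 0% = blank wells without stimulus and 100% = stimulated no-compound controls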
HEK293 Tl flux = alters thallium flux in parental HEK293 cells, Kir2.1 counter-screen; FluxOR thallium flux fluorescence; 0% = unstimulated blank wells; FluxOR signal as % of negative control (100 = no effect), % at 10 µM; shares compounds with KCNQ2 pot; actives 19% (n = 2,300); AID 2105;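 active = dye signal at least 3 control SD above or below untreated wells in both duplicates, raw fluorescence within 3, either direction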;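 also: percent is based on the flux ratio of peak minus minimum fluorescence over baseline F0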
CHO-K1 Tl ctr = alters thallium flux in parental CHO-K1 cells, KCNQ2 counter-screen | actives 43% (n = 1,200) | shares compounds with KCNQ2 pot | FluxOR thallium flux fluorescence; zero = vehicle mean+3SD, 100% = vehicle-minus-blank window | activity increase over 3SD of controls, % at 10 µM;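 active = signal rise of at least 3 SD above the untreated control mean, in both duplicate wells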;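 also: counter screen of KCNQ2 potentiator hits so any rise reflects channel-independent effects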
KCNQ1 pot spec = tests whether KCNQ2 potentiators also act on human KCNQ1 | activation over 3SD threshold, % at 10 µM | CHO KCNQ1 stable, FluxOR thallium flux fluorescence; beyond 3SD, as % of vehicle-control signal | actives 28% (n = 1,200) | shares compounds with KCNQ2 pot | AID 2283;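 active = fluorescence ratio rise of at least 3 SD of vehicle wells above their mean, in both replicate wells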;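 also: 0% = vehicle mean plus 3 SD and 100% = vehicle minus unstimulated blank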
KCNQ2 pot conf = confirmation of rat KCNQ2 potassium channel potentiators. shares compounds with KCNQ2 pot. CHO-KCNQ2 cells, FluxOR thallium flux fluorescence. potentiation, less the hit threshold, % at 10 µM. actives 68% (n = 1,200);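 active = fluorescence ratio rising 3 SD or more over the vehicle control mean in both replicates, plus primary screen hit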;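 also: peak minus minimum thallium fluorescence divided by baseline after K/Tl stimulus; 0% = vehicle mean plus 3 SD and 100% = vehicle minus unstimulated blank difference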
Kir21 spec = mouse Kir2.1 off-target activity of KCNQ2 potentiators; shares compounds with KCNQ2 pot; HEK293 Kir2.1, FluxOR thallium flux fluorescence; activity over 3SD threshold, % at 10 µM; actives 2% (n = 1,200);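 active = fluorescence ratio rise of at least 3 SD above the vehicle-control mean, seen in both replicates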;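 also: 0% = vehicle mean plus 3 SD and 100% = vehicle minus no-stimulus blank window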
KCNQ2 W236L pot = potentiates the retigabine-insensitive rat KCNQ2 W236L mutant channel. shares compounds with KCNQ2 pot. CHO KCNQ2-W236L, automated patch clamp current. current increase over 3SD of negative controls (%), active compounds read high, % at 25 µM. actives 10% (n = 940). AID 2558;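 active = current increase at least 3 SD of the untreated controls above them in both duplicate recordings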
Active calls of the source: *.

What do the screens show for `COc1cccc(OC)c1CNC(=O)C1CCC(=O)N(CC2CCCCC2)C1` (centres undefined)?
KCNQ2 block: inactive

How did CCCCN1C(=O)/C(=C2\SC(N3CCCCC3)=NC2=O)c2ccccc21 do in these assays?
KCNQ2 block: inactive; KCNQ2 pot: 0.48

How did COc1cc(C(=O)NNc2nc3cc4c(cc3s2)OCO4)cc(OC)c1OC do in these assays?
KCNQ2 block: inactive; KCNQ2 pot: 12*; Kir21 conf inh: inactive; HEK293 Tl flux: inactive; CHO-K1 Tl ctr: -4; KCNQ1 pot spec: -41; KCNQ2 pot conf: -9; Kir21 spec: -33

What do the screens show for `CCCCOC(=S)NC(=O)c1sc2ccccc2c1Cl`?
KCNQ2 block: inactive; KCNQ2 pot: 17*; Kir21 conf inh: inactive; HEK293 Tl flux: 446%*; CHO-K1 Tl ctr: -3; KCNQ1 pot spec: 47*; KCNQ2 pot conf: 83*; Kir21 spec: -15; KCNQ2 W236L pot: inactive

Results for Cc1ccc(N2CC(C(=O)Nc3ccc(N4CCOCC4)cc3)CC2=O)cc1C (centres undefined) ?
KCNQ2 block: inactive

What do the screens show for `Cn1cnc([N+](=O)[O-])c1NC(C)(C)C`?
KCNQ2 block: inactive; KCNQ2 pot: 0.13

Results for CN(CC(=O)Nc1ccc(F)c(F)c1F)C(=O)c1ccc2c(c1)OCCO2 ?
KCNQ2 block: inactive

How did O=C1CN(S(=O)(=O)c2ccc([N+](=O)[O-])cc2)CC(=O)N1 do in these assays?
KCNQ2 block: inactive; KCNQ2 pot: 0.64

Results for O=C(c1ccco1)N1CCN(Cc2cccc([N+](=O)[O-])c2)CC1 ?
KCNQ2 block: inactive

Results for CC1CCCN(CCCNS(=O)(=O)c2ccc3c(c2)CCN3C(=O)C2CC2)C1 (centres undefined) ?
KCNQ2 block: inactive; KCNQ2 pot: 0.3

How did CCc1nnc2c(NCCc3ccc(OC)c(OC)c3)nc3ccccc3n12 do in these assays?
KCNQ2 block: inactive; KCNQ2 pot: 11*; Kir21 conf inh: inactive; HEK293 Tl flux: inactive; CHO-K1 Tl ctr: 9.6*; KCNQ1 pot spec: -14; KCNQ2 pot conf: -22; Kir21 spec: -30

Results for CN(C)c1nc(NCc2ccccc2)nc(SCC(=O)Nc2ccccc2)n1 ?
KCNQ2 block: inactive; KCNQ2 pot: 0.48

What do the screens show for `O=C(Nc1cccc2ncccc12)C12CC3CC(CC(C3)C1)C2`?
KCNQ2 block: inactive; KCNQ2 pot: 1.2

Results for COC(=O)c1cc(NC(=O)c2cccc(C(F)(F)F)c2)c(=O)oc1C ?
KCNQ2 block: inactive

How did COc1ccc(C(=O)N/C(=C\c2ccco2)C(=O)NC2CCS(=O)(=O)C2)cc1 (centres undefined) do in these assays?
KCNQ2 block: inactive

Results for O=C(NC1CCCCC1)c1sc(N2CCOCC2)nc1-c1ccccc1 ?
KCNQ2 block: inactive

Results for CCC(C)c1ccc(C(C)NC(=S)NC2CCCCC2)cc1 (centres undefined) ?
KCNQ2 block: inactive; KCNQ2 pot: 13*; CHO-K1 Tl ctr: 57*; KCNQ1 pot spec: 37*; KCNQ2 pot conf: 34*; Kir21 spec: -50; KCNQ2 W236L pot: inactive

Results for CN(C)C(=O)c1cc(F)ccc1Sc1cc(Cl)ccc1Cl ?
KCNQ2 block: inactive; Kir21 conf inh: 47%*; HEK293 Tl flux: inactive

Results for Cc1cccc(NC(=O)CSCC(=O)N(CCC(C)C)c2c(N)n(Cc3ccccc3)c(=O)[nH]c2=O)c1 ?
KCNQ2 block: inactive; KCNQ2 pot: 0.24

How did COC(=O)C1=C(C)N=C2SCCC(=O)N2C1c1ccc(OC(=O)c2ccco2)cc1 (centres undefined) do in these assays?
KCNQ2 block: inactive; Kir21 conf inh: 52%*; HEK293 Tl flux: inactive

How did O=c1c2c3c(sc2[nH]c(=S)n1Cc1ccco1)CCC3 do in these assays?
KCNQ2 block: inactive; KCNQ2 pot: 4.7

How did Cn1c(CNC(=O)c2ccccc2F)cc2ccccc21 do in these assays?
KCNQ2 block: inactive

Results for Cc1ccc(NC(=O)NCCSc2ccc(C)cc2)cc1 ?
KCNQ2 block: inactive; KCNQ2 pot: 5.5*; Kir21 conf inh: inactive; HEK293 Tl flux: inactive; CHO-K1 Tl ctr: -4; KCNQ1 pot spec: 48*; KCNQ2 pot conf: -4; Kir21 spec: -26

Results for O=S(=O)(c1ccc(N2CCC(c3ccc(Cl)cc3)=N2)cc1)N(CCO)CCO ?
KCNQ2 block: inactive; KCNQ2 pot: 1.8

What do the screens show for `COc1ccc(OC)c(N(CC(=O)NCC2CCCO2)S(=O)(=O)c2ccccc2)c1` (centres undefined)?
KCNQ2 block: inactive

How did CNS(=O)(=O)c1cn(CC(=O)NCc2ccc(F)cc2)cc1S(=O)(=O)NC do in these assays?
KCNQ2 block: inactive

How did COc1ccc(CNC(=O)Cn2cc3c(n2)CCCCC3)cc1 do in these assays?
KCNQ2 block: inactive; KCNQ2 pot: 0.78

Results for CCn1ncc([N+](=O)[O-])c1C(=O)Nc1nc2cccc(C)c2s1 ?
KCNQ2 block: inactive; KCNQ2 pot: 0.05

Results for Oc1cccc(Nc2nc(NCC3CCCO3)c3ccccc3n2)c1 (centres undefined) ?
KCNQ2 block: inactive

What do the screens show for `O=C(CN1CCCCC1)NNc1nc(-c2ccccc2)c2cc(Br)ccc2n1`?
KCNQ2 block: inactive; KCNQ2 pot: 11*; Kir21 conf inh: inactive; HEK293 Tl flux: inactive; CHO-K1 Tl ctr: 75*; KCNQ1 pot spec: -11; KCNQ2 pot conf: 71*; Kir21 spec: -39; KCNQ2 W236L pot: inactive

What do the screens show for `Cn1c(N)c(N2CCCCC2)c(=O)n(CC(=O)Nc2ccc(Cl)c(Cl)c2)c1=O`?
KCNQ2 block: inactive; KCNQ2 pot: 17*; Kir21 conf inh: inactive; HEK293 Tl flux: inactive; CHO-K1 Tl ctr: -7; KCNQ1 pot spec: -15; KCNQ2 pot conf: 47*; Kir21 spec: -35; KCNQ2 W236L pot: inactive

How did O=C(c1ccc(Cl)c([N+](=O)[O-])c1)N(Cc1ccco1)C1CCS(=O)(=O)C1 (centres undefined) do in these assays?
KCNQ2 block: inactive; KCNQ2 pot: 0.7

What do the screens show for `CC(=O)Nc1nc(-c2cccc3ccccc23)cs1`?
KCNQ2 block: inactive; KCNQ2 pot: 0.01

How did COc1ccc(-c2nn(-c3ccccc3)cc2C(=O)NCC(c2cccs2)N2CCOCC2)cc1 (centres undefined) do in these assays?
KCNQ2 block: inactive

How did CCOC(=O)C1CCN(S(=O)(=O)c2ccc(C)c(C)c2)CC1 do in these assays?
KCNQ2 block: inactive; KCNQ2 pot: 1.2

What do the screens show for `Cc1ccc(NC(=O)C2CCCC2)c(Br)c1`?
KCNQ2 block: inactive; KCNQ2 pot: 4.5
